{"source": "PubChem BioAssay AID1240", "about": "(Sanford-Burnham Center for Chemical Genomics, 2008)", "note": "Hit rate of the full screen: of about 50,000 compounds, about 800 (1.6%) showed an effect of 50% or more. Many of the other results were omitted from the sample, so strong results are more common in it than they were."}
{"molecular_target": "Bcl-2-like protein 10 (Homo sapiens) (UniProt Q9HD36)", "sequence (Q9HD36 whole entry, looked up)": "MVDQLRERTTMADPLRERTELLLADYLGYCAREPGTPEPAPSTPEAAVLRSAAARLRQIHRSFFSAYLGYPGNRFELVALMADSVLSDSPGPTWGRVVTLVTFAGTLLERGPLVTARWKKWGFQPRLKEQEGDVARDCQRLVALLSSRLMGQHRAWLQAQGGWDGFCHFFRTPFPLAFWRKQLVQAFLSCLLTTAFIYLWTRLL", "assay": "Phenotype converters, Bcl-B/TR3 peptide binding displacement, primary biochemical FP (AID 1240);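 note: 0% = Bcl-B with tracer peptide and DMSO and 100% = tracer peptide lacking Bcl-B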", "settings": "GST-Bcl-B / FITC-TR3 peptide fluorescence polarization; stronger effect = higher value; compound at 3.75 mg/L", "units": {"displacement": "%"}}
{"molecule": "O=C1N/C(=N/N=C/c2ccccc2O)SC1Cc1ccccc1", "note": "(stereo not drawn)", "displacement": 1.4}
{"molecule": "C=CCOc1ccc(/C=C2\\C(=O)C(C(=O)OC)=C(C)N2c2ccc(C)cc2)cc1", "displacement": -24.7}
{"molecule": "Cc1ccc(Sc2ccc(/C=c3\\sc4nc5ccccc5n4c3=O)o2)cc1", "displacement": 86.8}
{"molecule": "CC(C)(C)c1ccc(-c2nn(CNc3cccc(Cl)c3)c(=S)o2)cc1", "displacement": 14}
{"molecule": "Cc1cc(Br)cc2c1NC(=O)C21OCCO1", "displacement": -4.3}
{"molecule": "O=C1c2ccc([N+](=O)[O-])cc2C(=O)C1c1ccc2ccccc2n1", "note": "(stereo not drawn)", "displacement": 7.6}
{"molecule": "Cc1ccc(N2C(=O)C(=O)/C(=C(/O)c3ccccc3)C2c2ccc(O)cc2)cc1Cl", "note": "(stereo not drawn)", "displacement": -3.5}
{"molecule": "CC1(C)CC(=O)C(Sc2ccc([N+](=O)[O-])cc2)=C(O)C1", "displacement": 17}
{"molecule": "C=CCc1cccc2cc(C(=O)Nc3ccc(NC(C)=O)cc3)c(=O)oc12", "displacement": -13.3}
{"molecule": "O=C(COc1ccccc1[N+](=O)[O-])Nc1ccc2oc(-c3ccccc3Br)nc2c1", "displacement": 5.2}
{"molecule": "CS(=O)(=O)N(CC(=O)Nc1cccc(Br)c1)c1ccc(Oc2ccccc2)cc1", "displacement": 1.9}
{"molecule": "Cc1ccc(-n2nc3ccc(NC(=O)c4ccco4)cc3n2)cc1", "displacement": 49.3}
{"molecule": "CNC(=O)c1c(-c2ccccc2)oc2ccc(O)cc12", "displacement": 10.3}
{"molecule": "O=c1/c(=C\\c2cccc(OS(=O)(=O)c3cccc([N+](=O)[O-])c3)c2)sc2nc3ccccc3n12", "displacement": 101}
{"molecule": "CCOc1ccccc1C=Nc1ccccc1C(=O)Nc1ccccc1", "displacement": -7.9}
{"molecule": "O=C(c1ccccc1Cl)N1CCN(c2nc(-c3ccccc3)c3cc(Br)ccc3n2)CC1", "displacement": -5.8}
{"molecule": "CCOC(=O)c1c(NC(=O)c2ccccc2)sc2c1CCC/C2=N/O", "displacement": -0.2}
{"molecule": "COc1cc(/C=C/C(=O)c2ccc(C)cc2)cc(OC)c1OC", "displacement": 1.6}
{"molecule": "CN1C(=O)NC(=O)/C(=C/c2ccc(-c3ccc(Cl)cc3Cl)o2)C1=O", "displacement": 72.6}
{"molecule": "COC(=O)C1=C(C)N=c2s/c(=C/c3ccc(F)cc3)c(=O)n2C1c1ccc(OC)cc1", "note": "(stereo not drawn)", "displacement": 5.7}
{"molecule": "CN(C)CCNC(=O)/C(=N\\O)c1ccccn1", "displacement": 15.9}
{"molecule": "Cc1ccc(-c2nc3s/c(=C\\c4cn(-c5ccccc5)nc4-c4ccccc4)c(=O)n3n2)cc1", "displacement": 8.5}
{"molecule": "COc1ccc(C2CC(=O)C3=C(C2)Nc2ccccc2NC3c2cccs2)cc1OC", "note": "(stereo not drawn)", "displacement": -4.5}
{"molecule": "CCN(CC)S(=O)(=O)c1ccc(NC(=O)c2ccco2)cc1", "displacement": -5.1}
{"molecule": "O=C1NC(=S)N/C1=C/c1ccc(Oc2ccc(C(F)(F)F)cc2[N+](=O)[O-])c(Cl)c1", "displacement": 88.3}
{"molecule": "CC1(C)Cc2ccccc2-c2nnc(-c3cccs3)n21", "displacement": -8.6}
{"molecule": "COc1ccc(-n2c(O)c(/C=C3\\C=CC=N3)c(=O)[nH]c2=O)cc1", "displacement": 85.4}
{"molecule": "CC1=C(C#N)C(=O)NC(=O)/C1=C\\c1ccc(-c2cccc(Cl)c2)o1", "displacement": 24.7}
{"molecule": "O=C1CCNc2c(Cl)cc(Cl)cc21", "displacement": 88.6}
{"molecule": "C/C(NCc1ccccc1)=C(\\C#N)C(=O)NCc1ccccc1", "displacement": -2.4}
{"molecule": "Cc1ccc(/C=C2\\CCC/C(=C\\c3ccc(C)o3)C2=O)o1", "displacement": 15.2}
{"molecule": "N#C/C(=C\\c1cn(CC(=O)Nc2ccccc2)c2ccccc12)C(=O)Nc1ccccc1Cl", "displacement": 126}
{"molecule": "CC1=C(C(=O)Nc2ccc(Cl)cc2)C(c2ccc([N+](=O)[O-])cc2)NC(=S)N1", "note": "(stereo not drawn)", "displacement": 4.6}
{"molecule": "CCOc1cc(/C=C2\\C=C(c3ccc(C)cc3)OC2=O)ccc1OC(C)=O", "displacement": 111}
{"molecule": "Cc1cc(C=C2C(=O)NC(=O)NC2=O)c(C)n1-c1ccc(Cl)cc1", "displacement": 106}
{"molecule": "COc1ccc(/C=C2/N=C(c3ccc(C)cc3)OC2=O)cc1Br", "displacement": 127}
{"molecule": "O=C(NCc1cccnc1)c1cccc(S(=O)(=O)N2CCCCC2)c1", "displacement": 2.2}
{"molecule": "CCOP(=O)(OCC)C(Nc1ccccc1)c1ccc2c(c1)OCO2", "note": "(stereo not drawn)", "displacement": 13.6}
{"molecule": "O=C(NCc1ccc2c(c1)OCO2)c1ccccc1F", "displacement": 14.1}
{"molecule": "O=c1c2ccccc2nc(/C=C/c2cccc([N+](=O)[O-])c2)n1-c1cccc2ccccc12", "displacement": 5}
{"molecule": "O=C(N/N=C/c1cccnc1)c1cc(-c2ccc3ccccc3c2)n[nH]1", "displacement": -3.8}
{"molecule": "O=C1OC(c2ccccc2)=C/C1=C\\c1c(Cl)cccc1Cl", "displacement": -5.8}
{"molecule": "COc1ccc(/C=C2/SC(N)=NC2=O)c(OC)c1", "displacement": -3.2}
{"molecule": "N#C/C(=C\\c1ccc(F)cc1)c1nn(CCO)c(N)c1C#N", "displacement": -45.5}
{"molecule": "COc1cccc(OCCn2cc(C=C3C(=O)NC(=S)NC3=O)c3ccccc32)c1", "displacement": 36.6}
{"molecule": "CCc1ccc(/C=C(/C#N)c2nc(-c3ccc(Br)cc3)cs2)cc1", "displacement": -3.5}
{"molecule": "CC1(C)CC(=O)C2=C(C1)c1c(ccc3ccccc13)NC2c1cccs1", "note": "(stereo not drawn)", "displacement": 7.2}
{"molecule": "Cc1cc(C)nc(NS(=O)(=O)c2ccc(N/C=C\\C(=O)c3cccs3)cc2)n1", "displacement": 78.5}
{"molecule": "CCOC(=O)CONC(=NCc1ccccc1)c1nonc1N", "displacement": 3.6}
{"molecule": "O=C1OC(c2cccs2)=N/C1=C\\c1cccc(Cl)c1Cl", "displacement": 29.5}
{"molecule": "NS(=O)(=O)c1cccc(NC(=O)c2cccs2)c1", "displacement": 1.4}
{"molecule": "CC(=O)Nc1ccc(I)cc1C", "displacement": -5}
{"molecule": "O=C(CSc1ccccn1)Nc1ccc2c(c1)C(=O)c1ccccc1C2=O", "displacement": 54.6}
